Source: PubChem
CYP2C9 activ – activators of human CYP2C9. P11712. activation factor at 5 µM. hit rate 1.4% among 96,000. recombinant CYP2C9, luciferin-H conversion, luminescence; stronger effect = higher value; factor 1 = untreated enzyme, 0 = blocked;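 active means activation factor of 2 or more for CYP2C9 at a 5 µM dose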;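 further: 0 = sulfaphenazole-blocked wells and 1 = vehicle-only wells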
Target sequence (P11712 whole entry, looked up): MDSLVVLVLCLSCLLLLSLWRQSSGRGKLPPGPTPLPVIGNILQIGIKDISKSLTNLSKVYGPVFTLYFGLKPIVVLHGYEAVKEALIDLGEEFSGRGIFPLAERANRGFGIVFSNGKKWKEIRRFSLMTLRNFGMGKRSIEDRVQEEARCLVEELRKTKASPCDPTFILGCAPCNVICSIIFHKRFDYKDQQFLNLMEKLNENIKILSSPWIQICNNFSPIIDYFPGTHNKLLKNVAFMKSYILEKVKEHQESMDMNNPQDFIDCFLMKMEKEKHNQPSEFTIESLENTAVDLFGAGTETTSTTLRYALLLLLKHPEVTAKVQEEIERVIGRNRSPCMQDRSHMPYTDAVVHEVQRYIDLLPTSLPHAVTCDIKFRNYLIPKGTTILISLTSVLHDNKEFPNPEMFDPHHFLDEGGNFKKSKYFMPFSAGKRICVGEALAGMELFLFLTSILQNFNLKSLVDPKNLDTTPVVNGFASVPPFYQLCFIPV
PostGolgi ctrl – growth of the yeast control strain, post-Golgi counter-screen. efflux-deficient yeast background strain, growth absorbance A615, 16 h. AID 738. inhibition, % at 10 µM. hit rate 5% among 98,000
CYP2C19 inh – blocks human cytochrome P450 2C19. hit rate 21% among 96,000. CYP2C19 Supersomes, luciferin-H EGE luminescence, 30 min. AID 778. inhibition, % at 5 µM;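 active means CYP2C19 inhibition above a set limit at 5 µM in the primary screen, cut at about 50% in these data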;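 further: plate controls were negative control wells for no effect and 2.5 mM tranylcypromine positive control for full effect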
PostGolgi yeast – growth inhibition of a yeast mutant, post-Golgi transport screen | post-Golgi transport phenotypic cell assay | inhibition, % at 10 µM | hit rate 0.9% among 98,000 | AID 739;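 further: yeast cells grown in 1536-well plates; yeast grown about 18 h at 30C before absorbance read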
CYP2C9 inh – blocks human cytochrome P450 2C9. P11712. CYP2C9 Supersomes, luciferin-H conversion, luminescence. inhibition, % at 5 µM. hit rate 20% among 96,000. AID 777;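 active means blocking of liver enzyme CYP2C9 beyond about 50% at 5 µM, limit read from the data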
CYP2C19 activ – cytochrome P450 2C19 (human) activation | recombinant CYP2C19, luciferin-H EGE luminescence; stronger effect = higher value; 0 = fully inhibited enzyme, 1 = untreated enzyme | activation factor at 5 µM | P33261 | 96,000 tested, under 10 active | AID 1025;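 active means activation factor of at least 2 at 5 µM in the primary screen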;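 further: 0 = wells with 2.5 mM tranylcypromine and 1 = vehicle-only wells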
* hit, by the source's call. Only some compounds are listed: those with a hit (about 32% of all), similar ones and a draw of the others. Unless noted, no stated cut-off is given here; in the data, active means inhibition above about 30%; inactive means the rest.

SMILES | CYP2C9 activ | PostGolgi ctrl | CYP2C19 inh | PostGolgi yeast | CYP2C9 inh | CYP2C19 activ
CCCCCCSc1cc(C)nc2ncnn12 | 0.6 | -7.3 | 66.1* | 5.6 | 37.6 | 0.3
COc1ccc(S(=O)(=O)Nc2ccc(C)cc2)cc1OC | 0.4 | 16.6 | 97.0* | -1.0 | 62.0* | 0
O=C(O)CCCCCCCCCC(=O)c1cccs1 | 1.1 | 2.7 | -5.8 | -0.8 | -10.9 | 1.1
COc1ccc(-c2nnc(-c3ccc(N(C)C)cc3)o2)cc1 | 0.9 | 13.6 | -2.8 | 0.8 | 14.6 | 1
O=C(NCc1n[nH]c(=S)n1-c1cccc(Cl)c1)c1ccc(S(=O)(=O)N2CCCC2)cc1 | 0.4 | 3.2 | 42.4 | 0.3 | 61.0* | 0.6
